The test system of the assay is P. falciparum stage V gametocytes. Details: BacTiter-Glo ATP luminescence viability of purified stage V gametocytes in 384-well plates, per cent inhibition versus DMSO. As to conditions: 48 h, 5 µM, inhibitor.

The values that follow come from publication PMC4552634, “A New Set of Chemical Starting Points with Plasmodium falciparum Transmission-Blocking Potential for Antimalarial Drug Discovery” (PLoS ONE, 2015).

Read-outs that look alike come from different tables or passages of the source. About 3,200 (25%) of roughly 13,000 compounds showed an effect of 50% or more. This is one part of the list.

A word on the % Inhibition: it is the relative decrease from the control value, in per cent.

For `O=C(CC(=O)C(F)(F)F)c1ccccc1[N+](=O)[O-]` [TCMDC-125884], the “% Inhibition” value is reported as 22.33%.
For the molecule `O=C(/C=C/c1ccc(Cl)c(Cl)c1)NCCCCCCN1CCN(C(=O)Nc2ccc(OC(F)F)cc2)CC1` [TCMDC-135834], the “% Inhibition” value was -53.7%.
The same measure, in the same setting: to `CNc1ccc(CNCc2cccc(-c3ccc(-c4nc5cccc(C)c5[nH]4)s3)c2)cc1.O=C(O)C(F)(F)F` [TCMDC-132983] belongs 78.71%.
Regarding `COCCn1c(Sc2ncnc3sccc23)nc2ccccc21` [TCMDC-125258], the “% Inhibition” value is 10.99%.
For the molecule `O=C(Nc1ccc(-c2nc3ccccc3[nH]2)cc1)c1ccc(N2CCOCC2)c([N+](=O)[O-])c1` [TCMDC-124372], the “% Inhibition” value is reported as -1.163%.
For `COc1ccc(CC(=O)NC(CCCN2CCC3(CC2)OCc2ccccc23)c2ccc(Cl)c(Cl)c2)cc1` (stereo not drawn) [TCMDC-141898], the “% Inhibition” value is on record as -52.62%.
Take `NC1CCN(Cc2cccc(-c3cccc(-c4nc5ccccc5[nH]4)c3)c2)C1` (stereo not shown) [TCMDC-133875]: the “% Inhibition” value was 72.93%.
Take `COc1ccc(-c2cnn3ccc(Nc4cc(OC)c(OC)c(OC)c4)nc23)cc1OC` [TCMDC-134383]: the “% Inhibition” value was determined as 101%.
For the molecule `CC(=O)Nc1ccc(-c2nc3ccc(-c4nc5ccc(NC(C)=O)cc5[nH]4)cc3[nH]2)cc1` [TCMDC-125761], the “% Inhibition” value was found to be 0.4612%.
Regarding `COc1ccc2ncc(F)c(NC(=O)C3CCC(NCc4cc5c(F)cccc5[nH]4)CC3)c2n1` (stereo not shown) [TCMDC-136354], the “% Inhibition” value is reported as -14.12%.
`CC1(C)N=C(N)NC(NOCC=Cc2ccccc2)=N1` [TCMDC-131690]: the “% Inhibition” value turned out to be -2.035%.
In the case of `Cc1nc2nc(N)nc(N)c2c(C)c1Cc1ccccc1Br` [TCMDC-137242], the “% Inhibition” value was -1.627%.
For `CCOC(=O)Nc1cc(-c2csc(N=C(N)N)n2)cc([N+](=O)[O-])c1` [TCMDC-137230], the “% Inhibition” value is on record as -82.77%.
As to `O=C(C=Cc1ccc(-c2ccccc2)cc1)NC1CCC(CN2CCC(c3c[nH]c4ccccc34)CC2)CC1` (stereo not shown) [TCMDC-139935], under “% Inhibition”, the “% Inhibition” value is given as 108%.
Turning to `Cc1cc(NCCC(=O)NCCOc2ccccc2)nc(Nc2ccccc2)n1` [TCMDC-134732], the “% Inhibition” value is 39.63%.
Regarding `O=C(/C=C/c1ccc(Cl)cc1)NCCCCCN1CCN(C(=O)Nc2ccc(Cl)c(C(F)(F)F)c2)CC1` [TCMDC-136093], the “% Inhibition” value is recorded as 12.32%.
With `O=C(C=Cc1ccc(Cl)c(Cl)c1)NCCCCCN1CCC(CCCNC(=O)/C=C/c2ccccc2)CC1` [TCMDC-139571], the “% Inhibition” value was -9.203%.
Still for that read-out and setting: next, `COc1ccc2nccc([C@@H](O)CN3CCC(NCc4cc5ccc(Cl)cc5[nH]4)CC3)c2c1` [TCMDC-140694]: 96.18%; `O=C(Nc1cccc(C(F)(F)F)c1)c1ccc(S(=O)(=O)NCC2CCCN2CC2CCCCC2)cc1` (stereo not drawn) [TCMDC-133689]: -36.87%.
In the case of `O=C(Nc1ccc(F)c(Cl)c1)NC1CCN(c2ccnc3cc(Cl)ccc23)C1` (stereo not shown) [TCMDC-133404], the “% Inhibition” value turned out to be -39.28%.
Regarding `CCOC(=O)C1=C(C)N=c2sc(=Cc3ccccc3O)c(=O)n2C1c1ccc(OC)c2ccccc12` (stereo not shown) [TCMDC-124109], the “% Inhibition” value is on record as 14.77%.
In the case of `NC(N)=Nc1nc(-c2cccc(NC(=O)NCc3cccc4ccccc34)c2)cs1` [TCMDC-139552], the “% Inhibition” value was 11.54%.
As for `CCCN1CCC=C(c2cccc(Nc3nccc(Nc4cc(OC)ccc4C)n3)c2)C1` [TCMDC-138668], the “% Inhibition” value stood at 37.96%.
Consider `CC1(C)N=C(N)N=C(N)N1OCCCNC(=O)c1ccc([N+](=O)[O-])cc1` [TCMDC-131666], for which the “% Inhibition” value is 6.997%.
Regarding `COc1ccc(-c2ncnc(C(F)(F)F)c2-c2ccc(Cl)cc2)c(O)c1` [TCMDC-123728], the “% Inhibition” value worked out at 11.32%.
Take `CCN1CCC2(c3cccc(OC)c3)Cc3nc4ccccc4c(-c4ccccc4)c3CC2C1` (stereo not shown) [TCMDC-138968]: the “% Inhibition” value was found to be 77.57%.
With `COc1ccc2nccc([C@@H](O)CN3CCC(NCc4ccc5nc[nH]c(=O)c5c4)CC3)c2c1` [TCMDC-140981], the “% Inhibition” value is 0.6377%.
On the same count and under the same terms, next, `COc1ccc(S(=O)(=O)N2CCCc3ccc(Br)cc32)cc1N1CCN(C(=O)C(Cl)(Cl)Cl)CC1` [TCMDC-139339]: 22.46%; `O=C1O[C@H](c2ccccc2)[C@H](c2ccccc2)N(C(=O)OCc2ccccc2)[C@H]1Cc1ccccc1C1CCCC1` [TCMDC-137303]: 5.453%; `Oc1ccc(CN2CCC(NCc3cccc4ccccc34)CC2)cc1` [TCMDC-141654]: 18.51%.
Consider `O=C(Nc1cccc(Cl)c1)N[C@H]1CCN(Cc2ccc(OCCCN3CCCCC3)cc2)C1` [TCMDC-141788], for which the “% Inhibition” value came out at 103.5%.
On to `COc1ccc(CN2CCCN(Cc3cccc(NC(=O)c4cc5ccccc5s4)c3)CC2)cc1` [TCMDC-141867], for which the “% Inhibition” value worked out at -63.54%.
For `Cc1cc(N[C@@H](C)C(=O)Nc2ccccc2)nc(NCCc2ccc(F)cc2)n1` [TCMDC-134798], the “% Inhibition” value stood at 30.85%.
Consider `CC(C)CCNC(=O)C1Cc2c([nH]c3cc(Br)ccc23)C2(CCN(Cc3ccccc3)CC2)N1` (stereo not shown) [TCMDC-141258], for which the “% Inhibition” value worked out at 102.3%.
As for `CCCCOP(=O)(COc1ccc(CCN(CC(O)COc2cccc3[nH]c4ccccc4c23)CC(O)COc2cccc3[nH]c4ccccc4c23)cc1)C1CCCCC1` (stereo not drawn) [TCMDC-139016], the “% Inhibition” value came to 44.85%.
For `CSC1=NC(=Nc2ccccc2C)C2(CCC(C(C)(C)C)CC2)N1c1ccccc1Cl` (stereo not drawn) [TCMDC-124136], the “% Inhibition” value stood at 53.76%.
Regarding `O=C(/C=C/c1ccc(Cl)c(Cl)c1)NCCCCCCN1CCN(C(=O)Nc2ccc(Cl)c(Cl)c2)CC1` [TCMDC-135835], the “% Inhibition” value is 30.42%.
Take `CCOc1cc2ccccc2cc1CNCCCCCCNCc1cc2ccccc2cc1OCC` [TCMDC-137940]: the “% Inhibition” value was 69.35%.
The same measure, in the same setting: to `O=C(Nc1ccc([N+](=O)[O-])cc1O)Nc1ccccc1Oc1ccccc1` [TCMDC-139010] belongs -27.06%; to `O=C(Nc1ccc2c(c1)CCN2C1CCN(Cc2ccc(O)cc2)C1)c1ccco1` (stereo not shown) [TCMDC-135066], -16.31%; to `O=C(Nc1ccc(C(=O)OCC2CCCN3CCCCC23)cc1)c1ccc(Cl)c(Cl)c1` (stereo not drawn) [TCMDC-124027], 3.603%.
Regarding `COc1cc2c(cc1S(=O)(=O)c1ccc(COc3ccc(C(F)(F)F)cc3)cc1)CNCC2` [TCMDC-134479], the “% Inhibition” value worked out at -1.894%.
The same measure, in the same setting: next, `COc1ccc2ncc(C#N)c(CCN3C[C@H](CNCc4ccccc4)[C@H](O)C3)c2n1` [TCMDC-136369]: 48.08%; `O=C(NC1CCN(Cc2ccccc2)CC1)c1ccc(-c2nc3cc(Cl)c(F)cc3[nH]2)s1` [TCMDC-140100]: 2.226%; `Cc1cc(C)cc(-n2c(C)cc(/C=C3\SC(=Nc4ccc(Cl)cc4)NC3=O)c2C)c1` [TCMDC-124103]: 64.96%.
Turning to `CCCCCC(C)C(C)c1cc(O)c2c(c1)OC(C)(C)CC2=Cc1ccncc1` (stereo not drawn) [TCMDC-131746], the “% Inhibition” value is -25.77%.
Same read-out and setting: to `Cc1[nH]c(-c2ccc(F)cc2)cc1C(=O)NC1CCN(Cc2ccccc2)CC1` [TCMDC-124396] belongs 76.63%.
Regarding `O=C(/C=C/c1ccc(Cl)c(Cl)c1)NCCCCCN1CCC(NC(=O)Nc2ccc(Br)cc2)CC1` [TCMDC-135728], the “% Inhibition” value turned out to be 5.216%.
Still for that read-out and setting: to `Cc1cc(NC(=O)NCCN2CCC(NC(=O)c3ccc(F)cc3)CC2)c2ccccc2n1` [TCMDC-136173] belongs 91.01%; to `N#Cc1ccc(NC(=NC2CCCc3ccccc32)Nc2ccc(-c3ccccc3)cc2)c(O)c1` (stereo not shown) [TCMDC-140207], -97.78%.
In the case of `Fc1ccc(Nc2ccnc3cc(-c4cccc(CN5CCCCC5)c4)ccc23)c(Cl)c1` [TCMDC-138418], the “% Inhibition” value is on record as 24.75%.
The same measure, in the same setting: to `Cc1ccnc(NC(c2ccc(Cl)c([N+](=O)[O-])c2)c2ccc3cccnc3c2O)c1` (stereo not shown) [TCMDC-123691] belongs 121%; to `CN(C)Cc1ccc2nc(-c3cccc(Cc4cc(Cl)ccc4OCc4ccc(Cl)cc4F)n3)[nH]c2c1` [TCMDC-136892], 34.33%; to `CN(C)CCOc1ccc2[nH]c(-c3cccc(OCc4ccccc4)c3)nc2c1C#N` [TCMDC-133765], 4.095%.
As to `COc1ccc2nc(C)cc(NN=Cc3ccc(Cl)cc3)c2c1` [TCMDC-123971], the “% Inhibition” value is 99.29%.
On the same count and under the same terms, next, `CC(=O)c1ccc(NC(=O)Nc2ccc3nccc(N4CCN(C)CC4)c3c2)cc1` [TCMDC-139331]: -18.7%; `CS(=O)(=O)CCNCc1cccc(-c2cc3c(Nc4ccc(OCc5cccc(F)c5)c(Cl)c4)ncnc3s2)c1` [TCMDC-134654]: -64.99%; `COc1ccc2nccc(N3CCN(CCNCc4ccc5c(n4)NC(=O)CO5)CC3)c2c1.Cl` [TCMDC-141961]: 30.82%.
With `COc1ccc(NC(=O)c2ccc(-c3ccc(-c4cccnc4)cc3)c(C)c2)cc1OCCN(C)C` [TCMDC-138989], the “% Inhibition” value amounted to 38.05%.
Consider `Nc1nc(N)c2c3c(ccc2n1)CCC3` [TCMDC-137720], for which the “% Inhibition” value stood at -10.07%.
For `O=C(Nc1ccc(Oc2ccccc2)cc1)N1CCC(CCN2CCC(c3c[nH]c4ccccc34)CC2)CC1` [TCMDC-140190], the “% Inhibition” value amounted to 106%.
As for `CC1(C)N=C(N)N=C(N)N1OCCCOc1cccc(Cl)c1` [TCMDC-131762], the “% Inhibition” value is reported as 16.24%.
Take `O=C(C=Cc1ccc(-c2ccccc2)cc1)NC1CCC(CN2CCC(c3c[nH]c4ccccc34)CC2)CC1` (stereo not shown) [TCMDC-139951]: the “% Inhibition” value (% Inhibition) came out at 123.9%.
Regarding `CCN(CCCN1CCCCC1)c1cc(C)nc(Nc2ccc3c(c2)CCC3)n1` [TCMDC-132443], the “% Inhibition” value is listed as -21.7%.
